From PubChem BioAssay (EPA / NIEHS)
Activity calls are given as the source filed them. Rule for the calls: active = hit-call score of the fitted dose curve at least 0.9, where 1 is the maximum; inactive = score below 0.9.

Columns and labels:
[1] = read-out: Monokine induced gamma interferon (MIG), CXCL9 (gene 4283); assay: BSK_hDFCGF_MIG: BioMAP Diversity Plus: hDFCGF Assay for Monokine induced gamma interferon (MIG) Biomarker Activity (AID 2283063); settings: primary human foreskin fibroblasts; actives raise or lower the signal
Method in brief: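 Fibroblasts (human foreskin, primary) dosed, 24 h, MIG by ELISA; fit bidirectional vs DMSO.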

[2] = read-out: Matrix Metallopeptidase 1 (MMP1), MMP1 (gene 4312); assay: BSK_hDFCGF_MMP1: BioMAP Diversity Plus: hDFCGF Assay for Matrix Metallopeptidase 1 (MMP1) Biomarker Activity (AID 2283064); settings: primary human foreskin fibroblasts; actives raise or lower the signal
Method in brief: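 MMP1 levels quantified by ELISA 24 h after dosing human dermal fibroblast cultures, with parallel SRB total-protein staining for overt cytotoxicity. Data fitted in both directions against DMSO baseline.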

[3] = read-out: Vascular cell adhesion molecule 1 (VCAM1), VCAM1 (gene 7412); assay: BSK_hDFCGF_VCAM1: BioMAP Diversity Plus: hDFCGF Assay for Vascular cell adhesion molecule 1 (VCAM1) Biomarker Activity (AID 2283065); settings: primary human foreskin fibroblasts; actives raise or lower the signal;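 for AC50: VCAM-1 protein level quantified by ELISA after 24 h chemical exposure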
Method in brief: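 ELISA read-out of VCAM-1 on human skin fibroblasts, 24 h post-dose; gain or loss of signal fitted bidirectionally against DMSO baseline.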

[4] = read-out: Plasminogen activator inhibitor-1 (PAI1), SERPINE1 (gene 5054); assay: BSK_hDFCGF_PAI1: BioMAP Diversity Plus: hDFCGF Assay for Plasminogen activator inhibitor-1 (PAI1) Biomarker Activity (AID 2283066); settings: primary human foreskin fibroblasts; actives raise or lower the signal
Method in brief: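 Fibroblasts from human foreskin were treated with test chemical. After 24 h, PAI-1 was measured by ELISA. Activity was fitted in both directions relative to DMSO.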

[5] = read-out: Intercellular Adhesion Molecule 1 (ICAM1), ICAM1 (gene 3383); assay: BSK_KF3CT_ICAM1: BioMAP Diversity Plus: KF3CT Assay for Intercellular Adhesion Molecule 1 (ICAM1) Biomarker Activity (AID 2283067); settings: primary human keratinocytes with fibroblasts; actives raise or lower the signal
Method in brief: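 ELISA readout of ICAM-1; KF3CT human skin co-culture (keratinocytes + foreskin fibroblasts), 24 h post-dose; gain/loss fit vs DMSO baseline.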

[6] = read-out: Interferon-gamma inducible Protein 10 (IP10), CXCL10 (gene 3627); assay: BSK_KF3CT_IP10: BioMAP Diversity Plus: KF3CT Assay for Interferon-gamma inducible Protein 10 (IP10) Biomarker Activity (AID 2283068); settings: primary human keratinocytes with fibroblasts; actives raise or lower the signal
Method in brief: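 Human keratinocyte plus foreskin fibroblast primary co-culture exposed to test chemical for 24 h; IP-10 measured by ELISA. Concentration-response fitted bidirectionally against DMSO control as baseline.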

[7] = BSK_KF3CT_SRB: Viability Assessment in the BioMAP Diversity Plus: KF3CT Assay (AID 2283069); settings: primary human keratinocytes with fibroblasts;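 note: total protein by sulforhodamine B staining as a cytotoxicity measure; read 24 h after compound addition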
Method in brief: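 Cytotoxicity was gauged by SRB staining (0.1% SRB, 10% TCA fixation, 560 nm) of parallel cultures at 24 h. The cells were primary human skin keratinocytes co-cultured with fibroblasts, and activity was fitted in both directions against DMSO.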

[8] = read-out: Transforming growth factor beta 1 (TGFb1), TGFB1 (gene 7040); assay: BSK_KF3CT_TGFb1: BioMAP Diversity Plus: KF3CT Assay for Transforming growth factor beta 1 (TGFb1) Biomarker Activity (AID 2283072); settings: primary human keratinocytes with fibroblasts; actives raise or lower the signal
Method in brief: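 KF3CT co-culture (keratinocytes + fibroblasts), 24 h exposure → TGF-b1 ELISA → bidirectional fit, DMSO = baseline. Parallel SRB total-protein staining (0.1% SRB, 10% TCA fixation, 560 nm) for cytotoxicity.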

[9] = read-out: C-C motif chemokine 2 (Homo sapiens) (UniProt P13500); assay: BSK_KF3CT_MCP1: BioMAP Diversity Plus: KF3CT Assay for Monocyte Chemoattractant Protein 1 (MCP1/CCL2) Biomarker Activity (AID 2283073); settings: primary human keratinocytes with fibroblasts; actives raise or lower the signal
Method in brief: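 KF3CT skin co-culture (keratinocytes/foreskin fibroblasts), 24 h post-dose; MCP-1 by ELISA; gain/loss of signal fit bidirectionally vs DMSO baseline.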

[10] = read-out: Matrix Metallopeptidase 9 (MMP9), MMP9 (gene 4318); assay: BSK_KF3CT_MMP9: BioMAP Diversity Plus: KF3CT Assay for Matrix Metallopeptidase 9 (MMP9) Biomarker Activity (AID 2283074); settings: primary human keratinocytes with fibroblasts; actives raise or lower the signal;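 for AC50: MMP9 protein level quantified by ELISA in the co-culture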
Method in brief: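 MMP-9 quantified by ELISA after 24 h chemical treatment of primary human skin keratinocyte/fibroblast co-cultures; gain or loss fitted against DMSO, with parallel SRB staining (0.1% SRB, 560 nm) for overt cytotoxicity.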

[11] = read-out: urokinase plasminogen activator (uPA), PLAU (gene 5328); assay: BSK_KF3CT_uPA: BioMAP Diversity Plus: KF3CT Assay for urokinase plasminogen activator (uPA) Biomarker Activity (AID 2283075); settings: primary human keratinocytes with fibroblasts; actives raise or lower the signal
Method in brief: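 ELISA read-out of uPA 24 h after dosing human skin keratinocytes co-cultured with foreskin fibroblasts. Signal change fitted both ways relative to DMSO; sulforhodamine B on parallel cultures marks overt cytotoxicity.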

[12] = read-out: CD40, CD40 (gene 958); assay: BSK_LPS_CD40: BioMAP Diversity Plus: LPS Assay for CD40 Biomarker Activity (AID 2283076); settings: primary human HUVEC with PBMC; actives raise or lower the signal
Method in brief: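 ELISA readout of CD40 in HUVEC/PBMC co-culture (BSK_LPS system), 24 h post-dosing; bidirectional curve fit, DMSO baseline; parallel SRB total-protein staining for cytotoxicity.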

[13] = read-out: E-selectin (Homo sapiens) (UniProt P16581); assay: BSK_LPS_Eselectin: BioMAP Diversity Plus: LPS Assay for Eselectin Biomarker Activity (AID 2283077); settings: primary human HUVEC with PBMC; actives raise or lower the signal
Method in brief: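 ELISA readout of E-selectin, 24 h post-dose, HUVEC + PBMC co-culture (LPS system). Gain or loss of signal vs DMSO baseline, bidirectional fit.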

[14] = read-out: Interleukin-8 (IL8), CXCL8 (gene 3576); assay: BSK_LPS_IL8: BioMAP Diversity Plus: LPS Assay for Interleukin-8 (IL8) Biomarker Activity (AID 2283078); settings: primary human HUVEC with PBMC; actives raise or lower the signal
Method in brief: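 HUVEC + PBMC co-culture, LPS-activated; test chemicals dosed, IL-8 read by ELISA at 24 h. Bidirectional curve fit vs DMSO baseline (gain or loss of signal).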

[15] = BSK_LPS_SRB: Viability Assessment in the BioMAP Diversity Plus: LPS Assay (AID 2283079); settings: primary human HUVEC with PBMC;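 note: total protein by sulforhodamine B absorbance as a cytotoxicity measure; measured one day after compound addition; fitted in both directions against DMSO so loss or gain of signal counts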
Method in brief: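 HUVEC + PBMC co-culture, LPS-stimulated; compound 24 h. 10% TCA fix, 0.1% SRB stain, A560. Bidirectional fit vs DMSO.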

[16] = read-out: Interleukin-1 alpha (IL1a), IL1A (gene 3552); assay: BSK_LPS_IL1a: BioMAP Diversity Plus: LPS Assay for Interleukin-1 alpha (IL1a) Biomarker Activity (AID 2283080); settings: primary human HUVEC with PBMC; actives raise or lower the signal
Method in brief: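 HUVEC/PBMC co-culture, LPS system; 24 h after dosing; IL-1a by ELISA; gain or loss of signal fitted bidirectionally vs DMSO baseline.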

[17] = read-out: Monocyte Chemoattractant Protein-1 (MCP1), CCL2 (gene 6347); assay: BSK_LPS_MCP1: BioMAP Diversity Plus: LPS Assay for Monocyte Chemoattractant Protein-1 (MCP1) Biomarker Activity (AID 2283081); settings: primary human HUVEC with PBMC; actives raise or lower the signal;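 for AC50: secreted MCP-1 protein quantified by ELISA in culture supernatant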
Method in brief: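 ELISA read-out of MCP-1 after 24 h chemical dosing of a human umbilical vein endothelial cell/peripheral blood mononuclear cell co-culture stimulated with LPS. Gain or loss of signal fitted relative to DMSO controls.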

[18] = BSK_LPS_PGE2: BioMAP Diversity Plus: LPS Assay for Prostaglandin E2 (PGE2) Biomarker Activity (AID 2283082); settings: primary human HUVEC with PBMC; actives raise or lower the signal;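 for AC50: secreted prostaglandin E2 measured by ELISA in LPS-stimulated co-culture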
Method in brief: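 Compounds were added to the LPS co-culture of endothelium and PBMC, and PGE2 was measured by ELISA after 24 h. Responses in either direction were fitted with DMSO as baseline.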

[19] = read-out: Interleukin-1 alpha (IL1a), IL1A (gene 3552); assay: BSK_KF3CT_IL1a: BioMAP Diversity Plus: KF3CT Assay for Interleukin-1 alpha (IL1a) Biomarker Activity (AID 2283070); settings: primary human keratinocytes with fibroblasts; actives raise or lower the signal
Method in brief: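 IL-1a was detected by ELISA 24 h after chemical treatment of a co-culture of human skin keratinocytes and foreskin fibroblasts. Gain or loss of signal was fitted against the DMSO baseline.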

[20] = read-out: TIMP metallopeptidase inhibitor 2 (TIMP2), TIMP2 (gene 7077); assay: BSK_KF3CT_TIMP2: BioMAP Diversity Plus: KF3CT Assay for TIMP metallopeptidase inhibitor 2 (TIMP2) Biomarker Activity (AID 2283071); settings: primary human keratinocytes with fibroblasts; actives raise or lower the signal
Method in brief: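 Chemicals were dosed onto human skin primary co-cultures of keratinocytes and foreskin fibroblasts, and TIMP-2 was measured by ELISA after 24 hours. Activity in either direction was fitted relative to DMSO.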

Measured: AC50

E-selectin (Homo sapiens), sequence (P16581 whole entry, looked up): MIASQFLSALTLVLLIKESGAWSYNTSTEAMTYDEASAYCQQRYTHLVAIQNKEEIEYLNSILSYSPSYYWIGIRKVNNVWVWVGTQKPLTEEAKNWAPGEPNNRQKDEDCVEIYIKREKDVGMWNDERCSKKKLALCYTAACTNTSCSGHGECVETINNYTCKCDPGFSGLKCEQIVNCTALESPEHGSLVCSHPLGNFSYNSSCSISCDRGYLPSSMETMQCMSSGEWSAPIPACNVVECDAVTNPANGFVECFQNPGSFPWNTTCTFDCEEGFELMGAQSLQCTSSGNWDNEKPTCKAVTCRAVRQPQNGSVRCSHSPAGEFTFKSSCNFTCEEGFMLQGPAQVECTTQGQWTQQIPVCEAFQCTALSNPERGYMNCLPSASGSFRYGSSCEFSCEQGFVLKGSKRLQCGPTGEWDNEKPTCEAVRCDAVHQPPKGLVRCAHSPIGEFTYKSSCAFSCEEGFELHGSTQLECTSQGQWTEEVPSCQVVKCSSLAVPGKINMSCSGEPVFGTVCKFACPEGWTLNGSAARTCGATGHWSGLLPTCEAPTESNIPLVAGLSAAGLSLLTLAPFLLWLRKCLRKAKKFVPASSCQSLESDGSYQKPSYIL

CCOCCOCCO
not listed: [19] | [20]
inactive: all other assays above

Nc1nc(Cl)nc2c1ncn2[C@H]1C[C@H](O)[C@@H](CO)O1
active: [4] 10.2 µM | [12] 2.29 µM | [14] 0.628 µM | [15] 0.814 µM | [16] 1.68 µM | [17] 0.659 µM
not listed: [19] | [20]
inactive: all other assays above

CS(=O)(=O)c1ccc([C@@H](C[C@H]2CCC(=O)C2)C(=O)Nc2cnccn2)cc1Cl
not listed: [19] | [20]
inactive: all other assays above

CCCCC(CC)COC(=O)CCCCCCCC(=O)OCC(CC)CCCC (stereo unspecified)
not listed: [19] | [20]
inactive: all other assays above

C/C=C/c1ccc(OC)cc1
active: [17] 13.8 µM
not listed: [19] | [20]
inactive: all other assays above

NCCOCCOCCN
not listed: [4] | [19] | [20]
inactive: all other assays above

C=CCCCCCCCCCCCC
not listed: [19] | [20]
inactive: all other assays above

Nc1nc(=S)c2[nH]cnc2[nH]1
active: [2] 24.8 µM | [18] 20 µM
not listed: [3] | [20]
inactive: all other assays above

CCCCCCCCCCCCCCOS(=O)(=O)O
inactive: [12] | [13] | [14] | [15] | [16] | [17] | [18]
active: [1] 7.52 µM | [2] 5.54 µM | [3] 7.85 µM | [4] 9.05 µM | [5] 16.2 µM | [6] 8.99 µM | [7] 8 µM | [8] 5.78 µM | [9] 8.92 µM | [10] 8.96 µM | [11] 9.42 µM

Cc1c(C)c2c(c(C)c1O)CCC(C)(COc1ccc(CC3SC(=O)NC3=O)cc1)O2 (stereo unspecified)
active: [1] 20 µM | [2] 24.8 µM | [3] 11.8 µM | [4] 8.87 µM | [5] 14.1 µM | [6] 11.3 µM | [7] 13.8 µM | [8] 20.9 µM | [9] 15.1 µM | [10] 12.7 µM | [11] 12 µM | [12] 28.7 µM | [13] 30.3 µM | [14] 32.1 µM | [15] 26.3 µM | [16] 32.7 µM | [17] 30.8 µM | [18] 32.5 µM

NC(=Nc1ccccc1)Nc1ccccc1
active: [2] 3.71 µM
not listed: [1]
inactive: all other assays above

O=NO
not listed: [19] | [20]
inactive: all other assays above

Cc1cc(Cc2ccc(N)c(C)c2)ccc1N
not listed: [19] | [20]
inactive: all other assays above

CC(=O)O[C@]1(C(C)=O)CC[C@H]2[C@@H]3C=C(Cl)C4=CC(=O)[C@@H]5C[C@@H]5[C@]4(C)[C@H]3CC[C@@]21C
active: [4] 1.74 µM | [12] 31.5 µM | [15] 30.9 µM
not listed: [6]
inactive: all other assays above

CC(C)NCC(O)c1ccc(O)c(O)c1 (stereo unspecified)
not listed: [19] | [20]
inactive: all other assays above

Cc1cn([C@H]2C=C[C@@H](CO)O2)c(=O)[nH]c1=O
not listed: [15] | [19] | [20]
inactive: all other assays above

CCCCC(CC)COP(=O)(OCC(CC)CCCC)OCC(CC)CCCC (stereo unspecified)
active: [14] 5.39 µM
not listed: [19] | [20]
inactive: all other assays above
